Assay results as given in PubChem BioAssay (NCI).
The panel holds about 83,000 compounds, 20% with a hit somewhere; the sample as a whole holds those more often.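 Single-concentration screen, 48 h exposure, 96-well plates. Endpoint: percent growth. Below 10 = active.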 Active and inactive are the calls of the source.

What follows are compounds tested on HL-60(TB) leukemia (assay: NCI-60 one-dose screen, 48 h (100 = growth as untreated, 0 = no growth, -100 = all killed)). Details: 10 µM unless noted.
`Cc1occc1-c1nc2s/c(=C\c3cn(-c4ccccc4)nc3-c3ccccc3)c(=O)n2n1` was tested, and the growth was 102% (inactive). `CC1=C(C)C(=O)C(Nc2cccc(C(F)(F)F)c2)=C(Cl)C1=O` was tested, and the growth was 38.5% (inactive). With `COc1cc2cc(Oc3ccc(NC(=O)Nc4cccc(C(F)(F)F)c4)cc3)c(C)nc2cc1OCCN(C)C` the growth was 133% (inactive). For `CN(C)C(=O)C1=NC(CO)C(=O)N(c2ccc(Cl)cc2)N1` (stereo not drawn), the growth was 110% (inactive). For `Cc1ccc2ccc3ccc(C)nc3c2n1.Cc1ccc2ccc3ccc(C)nc3c2n1.Oc1c(Cl)cc(Cl)c2ccc(CN3CCCCC3)nc12.[Ru]`, the growth was -52.1% (active). With `C=CCn1c(-c2nc3ccc(C(=C(C#N)C#N)c4ccccc4)cc3[nH]2)cc2cc(Br)ccc21` the growth was 59.2% (inactive). With `COc1cc(OC)cc(-c2cc(-c3c[nH]c4ccccc34)nc(-c3c[nH]c4ccccc34)c2C#N)c1` the growth was 102% (inactive). `COc1ccc(NCc2cn(-c3ccc(C(=O)O)cc3)nc2-c2cc(C(F)(F)F)cc(C(F)(F)F)c2)cc1` was tested, and the growth was 90.6% (inactive). `O=S(=O)(Oc1ccc(-c2cn3ccoc3n2)cc1)c1cccc(C(F)(F)F)c1` was tested, and the growth was 105% (inactive). With `Cc1cc(C)c(N2C(=O)CC(Nc3ccc(Cl)cc3Cl)C2=O)c(C)c1` (stereo not drawn) the growth was 100% (inactive). In the case of `N/C(=N\c1nc2c(Cl)cccc2s1)C(Cl)(Cl)Cl`, the growth is reported as 25.5% (inactive). For `Cc1ccc(N2CCN(C3=C(Cl)C(=O)c4ncccc4C3=O)CC2)cc1`, the growth was 3.39% (active). `CC1=C(C)C(=O)C(Nc2ccc(C)c(C)c2)=C(Br)C1=O` was tested, and the growth was -37.7% (active).
